Source: PubChem BioAssay
The list is not random: actives were taken first. Their share in the collection is about 3.1%.
p53null 32C tox = selectivity test: cytotoxicity in p53 null cells, permissive temperature. H1299-neo p53 null cells, ATP luminescence, 24 h, 32C. Potency, µM (top dose mostly 46.1 µM), hits mostly cytotoxic. 0.62% of 55,000 active; note: nearly all actives have a fitted effect of over 55% in size
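We seeded p53-null H1299-neo cells, incubated them overnight at 37C, and added compounds across a range up to 46 uM. After 24 hours at 32C, ATP reagent was applied for 20 min at room temperature and luminescence recorded.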
PMP22 txn = modulates PMP22 transcription in S16 Schwann cells | S16 Pmp22-F2sN Schwann cells, FLuc/NLuc coincidence luminescence, 24 h | Potency, µM (titrated, usually from 57.5 µM), usual class: inhibitors | 2% of 43,000 active | AID 1508649; active = clear falling dose curves in both reporters; inconclusive = both reporters move, but less clearly or upward; inactive = either reporter flat; the % is the NLuc reporter signal
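Transcriptional readout in edited S16(c9) cells: two luciferases reported from the Pmp22 locus, measured in turn after 24 h compound incubation.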
mTORC1 inh = reduces mTORC1 signaling in Tsc2 and p53 null MEF cells; AID 493208; Tsc2-/- p53-/- MEF, phospho-rpS6 immunofluorescence/PI, 24 h; 0.78% of 44,000 active; Potency, µM (doses to about 38.3 µM), most hits filed as inhibitors; note: nearly all actives have a fitted effect of over 50% in size
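Tsc2-/-, p53-/- MEFs (empty-vector stable line) in DMEM + 10% FBS were treated with compounds 24 h at 37 degree Celsius, fixed, and immunostained for phospho-rpS6 (Alexa-488) with propidium iodide counterstain. Laser-scanning cytometry gave % positive cells, normalized against 7.5 nM rapamycin and DMSO.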
p53null 39C tox = kills p53 null cells at the nonpermissive temperature | H1299 p53-null (neo) cells, 39C, ATPlite viability, 24 h | Potency, µM (highest dose often 46.1 µM), most hits filed as cytotoxic | 0.97% of 55,000 active; note: nearly all actives have a fitted effect of over 50% in size
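Cells seeded at 600/well, 37C overnight. Compound added (up to 46 uM), plates shifted to 39C for 24 hr. ATPlite added, luminescence read after 20 min at room temperature.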
SKOV3 invasion = inhibitors of ovarian cancer cell adhesion and invasion in omental model | SKOV3ip1-GFP adhesion/invasion on 3D omental model, fluorescence | Potency, µM (titrated, usually from 45.8 µM), usual class: inhibitors | 0.1% of 46,000 active | AID 1963576; note: nearly all actives have a fitted effect of over 65% in size
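Adhesion/invasion was scored as fixed GFP-labeled SKOV3ip1 cell counts (488/509 nm), normalized to DMSO and tomatine controls. Cancer cells in serum-free medium, with four compound doses (0.36-46 umol/L), sat 2 hr at RT then 16 hr at 37 C on a 48 hr fibroblast/mesothelial/ECM culture.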
S16 F2sN tox = cytotoxicity in S16 Pmp22-F2sN Schwann cells; 0.48% of 43,000 active; Potency, µM (highest dose often 57.5 µM), usual class: cytotoxic; S16 Pmp22-F2sN Schwann cells viability, CellTiter-Glo, 24 h; note: nearly all actives have a fitted effect of over 65% in size
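Used to flag compounds lowering reporter output through toxicity, this quantitative HTS measures ATP-based CellTiter-Glo luminescence in S16 Pmp22-F2sN Schwann cells after 24 h compound exposure at 37C.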
NLuc sat counter = inhibits NanoLuc at saturating substrate, PMP22 counter-screen. shares compounds with PMP22 txn. Secreted NLuc enzyme (filtered S16 cell medium), Nano-Glo luminescence. Potency, µM (top dose mostly 57.5 µM), most hits filed as inhibitors. 4% of 690 active. AID 1508638
NLuc Km counter = counter-screen for PMP22 expression modulators: NanoLuc inhibition at Km. shares compounds with PMP22 txn. secreted NLuc enzyme, coelenterazine luminescence, Km conditions. Potency, µM (top dose mostly 57.5 µM), usual class: inhibitors. 5% of 690 active. AID 1508639
FLuc counter = counter-screen for PMP22 expression modulators: firefly luciferase inhibition; shares compounds with PMP22 txn; purified P. pyralis FLuc, luminescence, 10 min; Potency, µM (titrated, usually from 57.5 µM), actives largely listed as inhibitors; 690 tested, under 10 active; AID 1508640
Target sequence (P08659 whole entry, looked up): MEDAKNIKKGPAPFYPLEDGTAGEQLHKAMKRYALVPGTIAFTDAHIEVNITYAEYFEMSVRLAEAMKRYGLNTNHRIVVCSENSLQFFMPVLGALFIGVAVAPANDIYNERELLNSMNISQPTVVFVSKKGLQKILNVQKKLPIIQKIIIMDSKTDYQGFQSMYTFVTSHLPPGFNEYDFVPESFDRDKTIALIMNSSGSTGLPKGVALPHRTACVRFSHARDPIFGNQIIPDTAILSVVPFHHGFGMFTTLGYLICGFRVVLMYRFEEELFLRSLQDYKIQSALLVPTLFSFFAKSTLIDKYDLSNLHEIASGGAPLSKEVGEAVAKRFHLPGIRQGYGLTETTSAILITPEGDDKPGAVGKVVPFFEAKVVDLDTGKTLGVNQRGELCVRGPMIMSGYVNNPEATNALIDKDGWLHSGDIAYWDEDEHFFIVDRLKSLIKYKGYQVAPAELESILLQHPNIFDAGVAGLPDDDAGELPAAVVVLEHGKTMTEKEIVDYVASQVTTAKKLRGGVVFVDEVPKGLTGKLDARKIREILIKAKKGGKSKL
S16 viab conf = S16 Schwann cell cytotoxicity, confirmatory; shares compounds with PMP22 txn; S16 Schwann cells viability, CellTiter-Glo ATP luminescence, 24 h; Potency, µM (series often up to 57.5 µM), hits mostly cytotoxic; 7% of 690 active; AID 1508641
PMP22 txn cnf = PMP22 transcription modulation, confirmatory | 22% of 690 active | shares compounds with PMP22 txn | AID 1508646 | Potency, µM (series often up to 57.5 µM), most hits filed as inhibitors | S16 Schwann cells Pmp22-F2sN, dual luciferase, 24 h; active = clear falling dose curves in both reporters; inconclusive = both reporters move, but less clearly or upward; inactive = either reporter flat; the % is the FLuc reporter signal
PMP22 HiBiT cnf = rat PMP22 protein level modulation, confirmatory. shares compounds with PMP22 txn. S16 Schwann cells Pmp22-HiBiT, luminescence, 48 h. Potency, µM (highest dose often 27.9 µM), usual class: inhibitors. 95 tested, under 10 active
Target sequence (P25094 whole entry, looked up): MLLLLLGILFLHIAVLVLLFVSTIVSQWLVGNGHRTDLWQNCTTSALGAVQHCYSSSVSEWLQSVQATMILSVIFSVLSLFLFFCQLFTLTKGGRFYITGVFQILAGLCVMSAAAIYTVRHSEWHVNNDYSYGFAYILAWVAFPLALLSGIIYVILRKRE
Of the large screens only hits and unclear results are named; the others gave an inactive call (follow-up assays come after a bar, where shown). Unless noted, calls come from the whole dose curve; as a rule, active = well fitted curve in the direction sought with a large enough effect; inconclusive = small, poorly fitted or top-dose-only effect, or another doubt; inactive = no such curve, though single readings can be large; an effect the other way counts as inactive or inconclusive.

Cc1ccc(CSc2nc3ccc(NC(=O)COc4ccccc4)cc3s2)cc1	PMP22 txn 15µM | NLuc sat counter inactive | NLuc Km counter inactive | FLuc counter inactive | S16 viab conf inactive | PMP22 txn cnf inactive
CCn1ccc2c(OCC(=O)Nc3ccccc3C(F)(F)F)cccc2c1=O	PMP22 txn 19µM, S16 F2sN tox inconclusive | NLuc sat counter inconclusive | NLuc Km counter inconclusive | FLuc counter inactive | S16 viab conf inactive | PMP22 txn cnf inconclusive
Cc1oc(-c2ccc(Cl)cc2)nc1CN1CCCC(C(=O)NCCc2ccccc2)C1 (stereo not given)	PMP22 txn 19µM | NLuc sat counter inactive | NLuc Km counter inactive | FLuc counter inactive | S16 viab conf inconclusive | PMP22 txn cnf inactive
COC(=O)c1c(-c2ccc(Cl)cc2)noc1N1CCN(c2ccccc2OC)CC1	PMP22 txn 8.9µM, p53null 39C tox inconclusive, SKOV3 invasion inconclusive, S16 F2sN tox inconclusive | NLuc sat counter inactive | NLuc Km counter inactive | FLuc counter inactive | S16 viab conf inactive | PMP22 txn cnf 19µM | PMP22 HiBiT cnf inactive
CCCCn1c(=O)c2oc3ccccc3c2n(CC(=O)Nc2ccc(CC)cc2)c1=O	PMP22 txn 14µM | NLuc sat counter inactive | NLuc Km counter inactive | FLuc counter inactive | S16 viab conf inactive | PMP22 txn cnf inconclusive
CN1CCN(CCCNC(=O)Cn2c(-c3cccs3)cc3ccccc32)CC1	PMP22 txn inconclusive
CCCCc1nc2cc(C=CC(=O)NO)ccc2n1CCN(CC)CC	none (no result: p53null 32C tox, PMP22 txn, mTORC1 inh, p53null 39C tox, S16 F2sN tox)
Cc1cccc(C)c1Nc1c(-c2ccsc2)nc2ccccn12	PMP22 txn 9.5µM, p53null 39C tox inconclusive, S16 F2sN tox inconclusive | NLuc sat counter inconclusive | NLuc Km counter 22µM | FLuc counter inactive | S16 viab conf inactive | PMP22 txn cnf inconclusive
CCN1CCN(CCCNC(=O)Cn2c(-c3cccs3)cc3ccccc32)CC1	PMP22 txn inconclusive, S16 F2sN tox inconclusive
CC1=Nc2cc(C(=O)NCCc3ccc(Cl)cc3)ccc2Sc2c(C)ccc(C)c21	PMP22 txn 7.8µM, p53null 39C tox inconclusive | NLuc sat counter inactive | NLuc Km counter inactive | FLuc counter inactive | S16 viab conf inconclusive | PMP22 txn cnf inconclusive
CCC[C@H]1C[C@H](C(=O)N[C@@H]([C@@H]2O[C@@H](SC)[C@@H](O)[C@@H](O)[C@@H]2O)[C@H](C)Cl)N(C)C1	none (no result: p53null 32C tox, PMP22 txn, mTORC1 inh, p53null 39C tox, S16 F2sN tox)
COc1c(Cl)cc(Cl)cc1/C=C(\C#N)c1nc2ccccc2[nH]1	PMP22 txn 11µM, S16 F2sN tox inconclusive | NLuc sat counter inconclusive | NLuc Km counter inconclusive | FLuc counter inactive | S16 viab conf inactive | PMP22 txn cnf inconclusive
CCOc1ccc(-n2ccnc2SCC(=O)Nc2nc3ccc(C)cc3s2)cc1	PMP22 txn 8.9µM | NLuc sat counter inactive | NLuc Km counter inconclusive | FLuc counter inactive | S16 viab conf inactive | PMP22 txn cnf inactive
CCCCn1c(=O)c2oc3ccccc3c2n(CC(=O)Nc2cc(C)ccc2C)c1=O	PMP22 txn inconclusive
COc1cc(/C=C(\C#N)c2nc3ccccc3[nH]2)ccc1OCc1ccccc1F	PMP22 txn 13µM | NLuc sat counter inconclusive | NLuc Km counter inconclusive | FLuc counter inactive | S16 viab conf inactive | PMP22 txn cnf inconclusive
O=C(Nc1cc(-c2nc3ccccc3o2)ccc1Cl)c1ccc(Br)o1	none
Cc1nn(-c2ccccc2)c2c1N(CC(=O)N1CCN(c3ccccc3F)CC1)C(=O)CS2	PMP22 txn inconclusive, S16 F2sN tox inconclusive
COc1ccccc1CCN1COc2c(cc3c(C)c(C)c(=O)oc3c2C)C1	none (no result: PMP22 txn, S16 F2sN tox)
COC(=O)c1c(-c2ccc(Cl)cc2)noc1N1CCN(c2ccc(F)cc2)CC1	PMP22 txn 3.8µM, p53null 39C tox inconclusive | NLuc sat counter inactive | NLuc Km counter inactive | FLuc counter inactive | S16 viab conf inconclusive | PMP22 txn cnf 13µM | PMP22 HiBiT cnf inactive
COC(=O)c1ccc(NC(=O)CN2CCN(c3ccc(Cl)cc3)CC2)cc1	none
Cc1cc(NC(=O)CSc2ncc(C(=O)Nc3ccc(F)cc3)c(=O)n2C)no1	none
NC(=O)c1cccc2cn(-c3ccc([C@@H]4CCCNC4)cc3)nc12	none (no result: p53null 32C tox, PMP22 txn, mTORC1 inh, p53null 39C tox, S16 F2sN tox)
CC(C)OC(=O)C1=CN(C(=O)c2ccc(F)c(F)c2)CC(C)(C)c2c1[nH]c1ccccc21	none (no result: p53null 32C tox, PMP22 txn, mTORC1 inh, p53null 39C tox, S16 F2sN tox)
C[C@]12CC[C@H](O)CC1=CC[C@@H]1[C@H]2CC[C@]2(C)C(c3cccnc3)=CC[C@H]12	none (no result: p53null 32C tox, PMP22 txn, mTORC1 inh, p53null 39C tox, S16 F2sN tox)
CCCN1CCN(CCCNC(=O)Cn2c(-c3cccs3)cc3ccccc32)CC1	PMP22 txn inconclusive | PMP22 HiBiT cnf inconclusive
COc1ccc(NS(=O)(=O)c2ccc3[nH]c4c(c3c2)CCCC4)cc1OC	PMP22 txn 14µM | NLuc sat counter inactive | NLuc Km counter inconclusive | FLuc counter inactive | S16 viab conf inconclusive | PMP22 txn cnf inconclusive
COc1ccccc1CNc1nc2c(S(=O)(=O)c3ccc(C)c(C)c3)nnn2c2ccc(Cl)cc12	PMP22 txn 6.3µM | NLuc sat counter inactive | NLuc Km counter inactive | FLuc counter inactive | S16 viab conf 22µM | PMP22 txn cnf 7.7µM
